Active and inactive are the calls of the source.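 Rule for the calls: active = every separate test run called active, meaning the signal drops and a potency is fitted within twice the top valid dose; inconclusive = runs disagree, poor fit, or flat partial inhibition; inactive = all runs inactive, flat, opposite direction or too weak.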

Mitogen-activated protein kinase 3 (Homo sapiens), sequence (P27361 whole entry, looked up): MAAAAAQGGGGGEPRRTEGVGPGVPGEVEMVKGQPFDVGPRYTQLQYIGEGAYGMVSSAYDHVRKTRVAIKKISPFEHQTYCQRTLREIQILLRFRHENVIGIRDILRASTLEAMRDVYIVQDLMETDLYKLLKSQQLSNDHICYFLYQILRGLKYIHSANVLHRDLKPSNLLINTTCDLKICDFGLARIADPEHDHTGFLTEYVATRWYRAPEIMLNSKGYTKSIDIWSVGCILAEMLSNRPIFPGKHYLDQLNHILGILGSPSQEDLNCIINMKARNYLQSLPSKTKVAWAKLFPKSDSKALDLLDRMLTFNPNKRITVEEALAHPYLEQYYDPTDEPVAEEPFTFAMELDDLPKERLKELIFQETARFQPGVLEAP

The experiment concerns the target Mitogen-activated protein kinase 3 (Homo sapiens) (UniProt P27361). Nature of the experiment: ERK1 kinase inhibitors, dose response, selectivity assay for Dyrk1A inhibitor NFAT project, biochemical, ADP-Glo luminescence, cherry pick, set 2 (AID 602295). The settings on record: 120 min; series mostly up to 10 µM. (ADP-Glo first removes unused ATP, then detects ADP through luciferase.)
For the compound `c1nc(NCC2CCCOC2)c2cc(-c3ccc4c(c3)OCO4)ccc2n1` (stereo not drawn), the call was inactive. The value for `Cc1cc(NCCCn2ccnc2)n2ncc(-c3ccc(Cl)cc3)c2n1` was “inactive”; that for `c1cncc(-c2nc(NCc3ccco3)c3ccccc3n2)c1` was “inactive”. Next, `Cc1nc(CNc2ncnc3ccc(-c4ccoc4)cc23)cs1`: “inactive”; `c1cncc(CNc2nccc(-c3ccc4[nH]ncc4c3)n2)c1`: “inactive”.

Consider `O=C(CSc1nnnn1-c1ccc(O)cc1)Nc1ccc(N2CCOCC2)c(Cl)c1`, for which the call was inactive.

Regarding `c1cncc(CNc2nccc(-c3ccc4cn[nH]c4c3)n2)c1`, the outcome was inactive. On to `Clc1ccc(CNc2nccc(-c3ccc4[nH]ncc4c3)n2)cc1Cl`, for which the compound was classed as inactive.

In the case of `c1coc(CCNc2ncnc3ccc(-c4ccc5c(c4)OCO5)cc23)c1`, the result was inactive. The value for `c1cncc(CNc2nccc(-c3ccc4c(c3)OCO4)n2)c1` was “inactive”; that for `Clc1ccccc1-c1ccc2ncnc(NCc3ccc4c(c3)OCO4)c2c1` was “inactive”; that for `Cc1csc(CN(C)c2ncnc3ccc(-c4ccc5c(c4)OCO5)cc23)n1` was “inactive”. For `CN(C)S(=O)(=O)c1ccc(Cl)c(C(=O)Nc2cccc3ncccc23)c1`, the result was inactive. Next, `Cc1ccnc(NC(=O)c2cccc(S(=O)(=O)N3CCN(c4ccccc4)CC3)c2)c1`: “inactive”. The value for `COc1cc(C(=O)Nc2cccc(-c3nncn3C)c2)cc(OC)c1OC` was “inactive”. Take `c1cncc(CNc2ccnc(-c3ccc4cn[nH]c4c3)n2)c1`: the result was inactive. The value for `COc1cccc(NC(=O)c2sc(NC(=O)c3ccncc3)nc2C)c1` was “inactive”; that for `CC1Cc2ccccc2N1c1ncnc2nc[nH]c12` (stereo not drawn) was “inactive”; that for `Cc1nc(N)sc1-c1csc(Nc2ccccc2)n1` was “inactive”. The value for `CC(=O)Nc1ccc(Nc2cc(C)nc3c(-c4ccccc4)cnn23)cc1` was “inactive”; that for `COCCNC(=O)c1ccc2c(c1)nc(C)n2-c1cccc(F)c1` was “inactive”. In the case of `COc1ccc(-c2[nH]ncc2-c2ccc3c(c2)OCCO3)c(O)c1`, the outcome was inactive. Consider `CN(C)S(=O)(=O)c1ccc(NC(=O)c2cc3ccccc3o2)cc1`, for which the call was inactive. Next, `c1nc(NCC2CCCC2)c2cc(-c3ccc4c(c3)OCO4)ccc2n1`: “inactive”; `COc1cccc(Nc2ncnc3sc(C)cc23)c1`: “inactive”; `O=c1cc(-c2ccccc2Cl)oc2c(NS(=O)(=O)c3ccccc3C(F)(F)F)ccc(O)c12`: “inactive”. The value for `Fc1cccc(Nc2nc(-c3ccncc3)nc3ccccc23)c1` was “inactive”; that for `COc1ccc(-c2nccc(NCc3ccc(C)cc3)n2)cc1` was “inactive”; that for `Cc1nc(CN(C)c2ncnc3ccc(-c4ccc5c(c4)OCO5)cc23)cs1` was “inactive”. Turning to `Brc1ccc(CNc2nccc(-c3ccc4c(c3)OCO4)n2)cc1Br`, the compound was called inactive. The value for `N#CCSc1nc(Nc2ccc3c(c2)OCO3)c2ccccc2n1` was “inactive”; that for `Clc1ccc(Nc2nccc(-c3ccc4c(c3)OCO4)n2)cc1` was “inactive”; that for `CC(=O)Nc1cccc(NC(=O)c2cc3ccccc3o2)c1` was “inactive”.

The record behind these values is PubChem BioAssay AID602295 (Broad Institute, 2012).
